These results are taken from PubChem BioAssay (NCI).

Structures are written as SMILES. Compounds without any hit were thinned out: in the full panel of roughly 83,000, 20% have a hit.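 Growth was measured after 48 h exposure to one concentration of compound in 96-well plates. Values under 10 count as active.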 Values without a mark were called inactive. Calls of active or inactive are those of the source.

This assay deals with HL-60(TB) leukemia. Description: NCI-60 one-dose screen, 48 h (100 = growth as untreated, 0 = no growth, -100 = all killed). To be noted: 10 µM unless noted.
Take `C[C@]12CCc3c(ccc4cc(O)ccc34)[C@@H]1C[C@H](O)[C@@H]2O`: the growth was 132%.

Turning to `COc1cccc(-c2nc3sccn3c2-c2ccnc(NCCCNS(=O)(=O)c3ccc(F)cc3)c2)c1`, the growth is -13.5% (active).

Regarding `COc1ccc2c(c1)C(=O)/C(=C/c1ccc([N+](=O)[O-])s1)O2`, the growth is -10.7% (active).

As to `CCOC(=O)C1=C(C)N=c2s/c(=C\c3cc(Cl)ccc3O)c(=O)n2C1c1ccc(OC)cc1` (stereo not given), the growth is 98%.

For the compound `COc1ccc(-c2nc3ccc(-c4nc5ccc(N6CCN(c7ccc(F)cc7)CC6)cc5[nH]4)cc3[nH]2)cc1OC`, the growth is 46.5%.

Take `Cn1c(=O)c(F)c(Nc2ccc(I)cc2F)c2c(=O)n(C[C@@H](O)CO)cnc21`: the growth was 15.8%.

As to `COc1ccc(-n2c(/C=C/c3ccc(O)c(OC)c3)cc(/C=C/c3ccc(O)c(OC)c3)nc2=O)cc1`, the growth is 33.7%.

Turning to `N#Cc1ncc(-c2cc(F)ccc2F)c(NC2CCCCCC2)n1`, the growth was 86.9%.

As for `Cn1cc(-c2csc(-c3cn(C)c4ccccc34)n2)c2cnccc21`, the growth was -41.4% (active).

As for `Cc1ccc(-c2nc(N3CCNCC3)c3oc(-c4ccc(C)cc4)nc3n2)cc1`, the growth is -69.3% (active).

Consider `O=C(Nc1nc(-c2ccc(Cl)cc2)cs1)c1cc(-c2ccc(Br)cc2)nc2ccc(Cl)cc12`, for which the growth was -24.7% (active).

Turning to `O=C(CN1C(=O)S/C(=C\c2ccccc2)C1=O)Nc1ncc(Cc2ccccc2Cl)s1`, the growth is 95.1%.

Take `CCCCCC(C)c1ccc(O)c(C)c1` (stereo not given): the growth is 91.4%.

For `COC(=O)[C@]12CCC(C)(C)C[C@H]1[C@H]1/C(=N/OCCc3nn[nH]n3)C[C@@H]3[C@@]4(C)CC[C@H](OC(C)=O)C(C)(C)[C@@H]4CC[C@@]3(C)[C@]1(C)CC2`, the growth is 10.4%.

Consider `O=C(NC[C@H](O)CO)c1ccncc1Nc1ccc(I)cc1F`, for which the growth was 24.2%.

Take `Nc1nc(SCc2cccnc2)c2ncn(C3OC(CO)C(O)C3O)c2n1` (stereo not given): the growth is 103%.

`COc1cc(C2C(C#N)=C(c3c[nH]c4ccccc34)Nc3nc(N)[nH]c(=O)c32)cc(OC)c1OC` (stereo not given): the growth is 42.1%.

`COc1ccc(C(=O)c2ccc(C)cc2)c(OC)c1OC`: the growth was 93.4%.

For `Brc1ccc(Nc2nc(Nc3cnc4ccccc4c3)c3[nH]cnc3n2)cc1`, the growth is 92.9%.

Consider `C=CC(=O)N(C)[C@H]1C[C@H]2OC(C)(C1OC)n1c3ccccc3c3c4c(c5c6ccccc6n2c5c31)C(=O)NC4` (stereo not given in full), for which the growth was -11.2% (active).

On to `NC(=O)c1c(NC(=O)c2ccc3ccccc3c2)sc2c1CCC(=O)C2`, for which the growth is 50.9%.

With `O=C(Nc1cccc(-c2ccc(Cl)c(C(F)(F)F)c2)c1)C1CCN(Cc2cccc3cccnc23)CC1`, the growth is -53.9% (active).

As for `O=C1Nc2ccccc2/C1=C/c1ccc[nH]1`, the growth was 103%.

For `COc1cc2c(cc1OC)CC[N+](CCC[N+](C)(C)C)=C2`, the growth was 90.1%.

`COc1cnc2c(c1)C(=O)c1c-2n(CCCN2CCOCC2)c(=O)c2cc(Cl)ccc12`: the growth is -4.61% (active).

Take `Nc1nonc1-c1nc2ccccc2n1CC(=O)Nc1ccc2c(c1)COC2=O`: the growth was 100%.

In the case of `CCCCCCCCCCC(CN(CC)CC)C(O)c1ccccc1` (stereo not given), the growth was 44.7%.

For the compound `Cc1ccc(C(=NN=C(N)N)c2ccc(C)cc2)cc1`, the growth was -28% (active).

Regarding `c1ccc(-c2ccc(-c3ccccc3)[nH]2)cc1`, the growth is 91.2%.

As for `N#Cc1ccc(NC(=O)Nc2nc3ccc(OC(F)(F)F)cc3s2)cc1`, the growth was -47% (active).

For `CCOC(=O)CSc1nc2ccccc2c(=O)n1Cc1ccc(S(N)(=O)=O)cc1`, the growth was 100%.

Turning to `CC12CCCC(CC(=O)c3[nH]c4ccccc4c31)C2` (stereo not given), the growth is -0.598% (active).

In the case of `CCCCOS(=O)(=O)c1ccccc1`, the growth is 111%.

Regarding `Cn1cc(NC(=O)Nc2cc(C(=O)O)n(C)c2)cc1C(=O)O`, the growth was 90.1%.

For the compound `CC(C)OC(=O)OCOP(=O)(OCOC(=O)OC(C)C)C1CCCN(O)C1=O` (stereo not given), the growth was 6.5% (active).

Regarding `COc1cc(C#Cc2ccc(=O)oc2C#Cc2ccccc2)cc(OC)c1OC`, the growth is 34.2%.

For `COc1cc(/C=C2\CCC/C(=C\c3ccc(OCC4CO4)c(OC)c3)C2=O)ccc1OCC1CO1` (stereo not given), the growth was -3.96% (active).

In the case of `C=CCn1c(=O)c2cnc(Nc3ccc(N4CCN(C)CC4)cc3)nc2n1-c1cccc(C(C)(C)O)n1`, the growth was -22.4% (active).

As to `N/C(=N\O)c1ncc(-c2ccc(C(F)(F)F)cc2)c(NC2CCCCCC2)n1`, the growth is -58.8% [100 µM] (active).

As for `CCCn1c2cc(OCc3cn(-c4ccc(Cl)cc4)nn3)ccc2c2ccnc(C)c21`, the growth was -51.4% (active).
